Laboratory results reported in doi:10.1101/2025.02.07.636106.

These substances were tested against EEA1 (UniProt Q15075) (assay: cross-linking mass spectrometry). Conditions: DMTMM.
Sequence of EEA1 (Q15075 whole entry): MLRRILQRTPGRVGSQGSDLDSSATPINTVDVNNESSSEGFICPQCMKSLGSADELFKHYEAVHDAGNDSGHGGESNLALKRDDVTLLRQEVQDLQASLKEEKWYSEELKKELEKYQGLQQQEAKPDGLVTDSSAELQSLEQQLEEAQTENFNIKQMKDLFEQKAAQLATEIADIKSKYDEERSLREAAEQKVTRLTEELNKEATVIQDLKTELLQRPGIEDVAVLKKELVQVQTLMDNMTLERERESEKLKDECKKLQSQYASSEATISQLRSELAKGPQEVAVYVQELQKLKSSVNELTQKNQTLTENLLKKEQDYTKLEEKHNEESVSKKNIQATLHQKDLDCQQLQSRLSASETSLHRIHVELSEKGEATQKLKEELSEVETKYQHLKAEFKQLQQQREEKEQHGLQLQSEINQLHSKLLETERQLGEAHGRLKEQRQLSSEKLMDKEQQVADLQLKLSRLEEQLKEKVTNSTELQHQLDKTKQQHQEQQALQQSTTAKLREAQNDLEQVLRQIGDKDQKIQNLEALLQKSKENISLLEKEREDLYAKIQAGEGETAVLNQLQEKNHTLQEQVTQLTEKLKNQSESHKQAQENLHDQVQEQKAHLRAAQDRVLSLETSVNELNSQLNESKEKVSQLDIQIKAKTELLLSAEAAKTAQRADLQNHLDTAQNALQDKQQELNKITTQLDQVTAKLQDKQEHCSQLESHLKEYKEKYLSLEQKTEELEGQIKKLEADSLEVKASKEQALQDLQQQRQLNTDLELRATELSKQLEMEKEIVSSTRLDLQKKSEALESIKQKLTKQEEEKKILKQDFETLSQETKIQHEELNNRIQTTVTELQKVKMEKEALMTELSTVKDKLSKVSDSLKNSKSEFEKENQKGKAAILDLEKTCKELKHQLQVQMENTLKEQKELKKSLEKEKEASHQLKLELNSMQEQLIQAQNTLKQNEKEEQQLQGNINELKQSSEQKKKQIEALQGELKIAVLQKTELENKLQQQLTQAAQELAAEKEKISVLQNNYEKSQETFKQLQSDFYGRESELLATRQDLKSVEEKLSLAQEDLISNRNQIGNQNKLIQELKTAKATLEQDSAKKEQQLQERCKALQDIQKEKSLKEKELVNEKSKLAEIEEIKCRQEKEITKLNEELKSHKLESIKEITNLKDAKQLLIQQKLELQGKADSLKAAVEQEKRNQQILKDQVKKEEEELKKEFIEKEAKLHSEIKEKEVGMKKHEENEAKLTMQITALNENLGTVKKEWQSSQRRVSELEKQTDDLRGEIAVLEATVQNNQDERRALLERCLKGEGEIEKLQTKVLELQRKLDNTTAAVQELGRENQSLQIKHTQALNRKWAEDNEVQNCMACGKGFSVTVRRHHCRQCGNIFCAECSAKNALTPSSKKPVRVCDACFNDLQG

Sequence of ACADL, P28330 (P28330 whole entry): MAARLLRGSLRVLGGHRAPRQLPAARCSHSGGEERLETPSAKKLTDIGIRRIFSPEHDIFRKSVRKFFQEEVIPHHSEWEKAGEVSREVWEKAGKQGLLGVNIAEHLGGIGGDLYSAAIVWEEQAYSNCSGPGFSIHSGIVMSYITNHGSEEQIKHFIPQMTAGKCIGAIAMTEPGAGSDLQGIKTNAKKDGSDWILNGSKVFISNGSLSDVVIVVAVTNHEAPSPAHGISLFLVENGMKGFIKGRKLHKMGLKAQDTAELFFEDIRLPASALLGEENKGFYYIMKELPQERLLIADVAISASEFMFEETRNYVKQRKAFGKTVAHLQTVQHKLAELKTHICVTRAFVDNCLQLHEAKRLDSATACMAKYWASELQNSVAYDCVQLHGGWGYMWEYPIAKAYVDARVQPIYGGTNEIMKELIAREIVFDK
Sequence of TPM4, P67936 (P67936 whole entry): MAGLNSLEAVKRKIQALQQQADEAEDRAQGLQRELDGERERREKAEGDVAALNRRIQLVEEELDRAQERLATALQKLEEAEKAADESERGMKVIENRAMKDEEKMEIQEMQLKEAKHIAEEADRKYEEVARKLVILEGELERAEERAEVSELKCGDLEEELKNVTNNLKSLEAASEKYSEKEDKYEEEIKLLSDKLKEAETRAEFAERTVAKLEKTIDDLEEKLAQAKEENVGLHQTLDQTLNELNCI
Sequence of RAB9A, P51151 (P51151 whole entry): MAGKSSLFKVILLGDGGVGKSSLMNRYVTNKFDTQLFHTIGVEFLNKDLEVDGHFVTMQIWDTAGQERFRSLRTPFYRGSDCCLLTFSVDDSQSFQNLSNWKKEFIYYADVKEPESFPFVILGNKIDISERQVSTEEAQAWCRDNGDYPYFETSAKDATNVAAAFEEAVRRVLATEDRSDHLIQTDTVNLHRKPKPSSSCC
Sequence of ROCK2, O75116 (O75116 whole entry): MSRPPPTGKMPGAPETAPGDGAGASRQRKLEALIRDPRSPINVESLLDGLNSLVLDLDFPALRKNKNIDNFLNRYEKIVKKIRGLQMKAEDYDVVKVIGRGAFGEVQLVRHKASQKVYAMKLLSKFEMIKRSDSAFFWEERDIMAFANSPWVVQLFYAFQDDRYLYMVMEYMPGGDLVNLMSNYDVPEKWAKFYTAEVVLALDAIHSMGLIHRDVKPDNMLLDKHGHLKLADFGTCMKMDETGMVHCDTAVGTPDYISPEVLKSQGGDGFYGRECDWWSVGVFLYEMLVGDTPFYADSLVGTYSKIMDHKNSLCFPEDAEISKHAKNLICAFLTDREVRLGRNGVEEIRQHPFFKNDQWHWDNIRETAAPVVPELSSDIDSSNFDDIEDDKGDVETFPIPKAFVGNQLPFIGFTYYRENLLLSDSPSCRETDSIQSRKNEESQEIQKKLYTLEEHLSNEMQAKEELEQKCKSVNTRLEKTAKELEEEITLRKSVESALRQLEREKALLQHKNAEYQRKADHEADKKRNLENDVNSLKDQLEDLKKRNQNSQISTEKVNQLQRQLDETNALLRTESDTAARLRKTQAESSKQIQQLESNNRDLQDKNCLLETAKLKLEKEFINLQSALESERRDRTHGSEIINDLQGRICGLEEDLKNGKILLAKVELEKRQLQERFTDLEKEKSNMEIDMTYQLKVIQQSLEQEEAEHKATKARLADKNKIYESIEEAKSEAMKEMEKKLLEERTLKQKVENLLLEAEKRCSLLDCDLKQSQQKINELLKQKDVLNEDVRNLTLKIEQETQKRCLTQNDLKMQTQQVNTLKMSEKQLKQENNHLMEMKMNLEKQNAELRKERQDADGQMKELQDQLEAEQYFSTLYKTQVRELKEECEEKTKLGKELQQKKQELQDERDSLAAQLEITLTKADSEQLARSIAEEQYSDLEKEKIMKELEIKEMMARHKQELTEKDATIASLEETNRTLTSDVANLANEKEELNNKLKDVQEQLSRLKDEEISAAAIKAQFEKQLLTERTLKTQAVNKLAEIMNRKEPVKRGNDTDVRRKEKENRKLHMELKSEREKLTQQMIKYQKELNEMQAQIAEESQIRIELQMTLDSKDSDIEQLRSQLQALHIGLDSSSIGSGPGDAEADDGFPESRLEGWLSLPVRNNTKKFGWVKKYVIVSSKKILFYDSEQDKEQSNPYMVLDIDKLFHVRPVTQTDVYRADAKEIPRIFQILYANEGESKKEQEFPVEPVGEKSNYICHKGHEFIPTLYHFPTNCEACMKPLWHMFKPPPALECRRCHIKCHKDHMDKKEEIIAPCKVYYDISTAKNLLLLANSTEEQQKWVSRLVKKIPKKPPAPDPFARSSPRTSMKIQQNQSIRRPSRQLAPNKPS

Substance	cross-linked residues
NEB, P20929	K8264 - E1248
ACADL, P28330	K92 - D1321
ZNF638, Q14966	K951 - E91
DMD, P11532	E2453 - K227

Same assay, conditions: DSSO

Substance	cross-linked residues
RAB9A, P51151	K4 - K1340
DST, Q03001	K3770 - K995
TPM4, P67936	K215 - K370
ROCK2, O75116	K780 - K303
